“And” between values parts separate entries of the source, which are not always exact repeats. Equal values may be shown once. ± gives the uncertainty stated by the source.
Tested on: U87
Assay: cell viability relative to vehicle control; higher = less growth inhibition (less active)
Settings: 10 µM; 72 h
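Further: viable cell number estimated from Alamar Blue fluorescence read at 560/90, part of a single-dose primary screen of an FDA-approved drug library.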

Row | SMILES | cell viability
1 | CC(=O)O[C@H]1C[C@@H]2CC[C@@H]3[C@H](CC[C@@]4(C)[C@H]3C[C@H]([N+]3(C)CCCCC3)[C@@H]4OC(C)=O)[C@@]2(C)C[C@@H]1[N+]1(C)CCCCC1 [Pancuronium] | 103.79 ± 0.081%
2 | CNC1CC(c2ccc(Cl)c(Cl)c2)c2ccccc21 (centres undefined) [Indatraline] | 99.93 ± 0.57%
3 | C[N+]1(CCC(C(N)=O)(c2ccccc2)c2ccccc2)CCCCC1 | 102 ± 1.4%
4 | COc1ccc(CCN)cc1OC [Homoveratrylamine] | 104 ± 1.1%
5 | CC(C)CC(N(C)C)C1(c2ccc(Cl)cc2)CCC1 (centres undefined) | 108 ± 1.9%
6 | COc1cc2c(cc1OC)[C@@]13CCN4CC5=CCO[C@H]6CC(=O)N2[C@H]1[C@H]6[C@H]5C[C@H]43 [Brucine] | 107 ± 1.1%
7 | CN1C(=O)CN=C(c2ccccc2)c2cc(Cl)ccc21 [Diazepam] | 98.6 ± 2.1%
8 | C=C(C)CN1CC[C@]23c4c5ccc(O)c4O[C@H]2c2[nH]c4ccccc4c2C[C@@]3(O)C1C5 | 101 ± 1.4%
9 | Oc1ccc2c3c1O[C@H]1c4[nH]c5ccccc5c4C[C@@]4(O)[C@@H](C2)N(CC2CC2)CC[C@]314 [Naltrindole] | 105 ± 3%
10 | Cc1ccc(-c2nc3ccc(C)cn3c2CC(=O)N(C)C)cc1 | 106 ± 1.9%
11 | CCN(C(C)=O)c1cccc(-c2ccnc3c(C#N)cnn23)c1 [Zaleplon] | 111.7 ± 0.3%
12 | NC(=O)C[S+]([O-])C(c1ccccc1)c1ccccc1 (centres undefined) [Modafinil] | 107 ± 1.4%
13 | CCN(CC)CCOC(=O)C(O)(c1ccccc1)c1ccccc1 | 101 ± 3.5%
14 | NC(=O)OCCCc1ccccc1 | 104 ± 1.9%
15 | C[C@]12CCC(=O)C[C@@H]1CC[C@@H]1[C@@H]2CC[C@@]2(C)[C@H]1CC[C@]2(C)O [Mestanolone] | 105.6 ± 0.93%
16 | Oc1ccc2c3c1O[C@H]1[C@@H](O)CC[C@@]4(O)[C@@H](C2)N(CC2CCC2)CC[C@]314 [Nalbuphine] | 99.2 ± 7.3%
17 | CNC1=Nc2ccc(Cl)cc2C(c2ccccc2)=[N+]([O-])C1 | 104 ± 1.7%

Row | SMILES | cell viability
18 | C[C@]12C/C(=C/O)C(=O)C[C@@H]1CC[C@@H]1[C@@H]2CC[C@@]2(C)[C@H]1CC[C@]2(C)O [Oxymetholone] | 113 ± 2.5%
19 | COc1ccc2[nH]cc(C3=CCNCC3)c2c1 | 105 ± 2.3%
20 | C[N+]1(C)CCN(c2ccccc2)CC1 | 96.62 ± 0.74%
21 | CC(NC(C)(C)C)C(=O)c1cccc(Cl)c1 (centres undefined) | 105% and 107%
22 | Cc1nnc2n1-c1ccc(Cl)cc1C(c1ccccc1)=NC2 [Alprazolam] | 89.23 ± 0.4%
23 | CC[C@@H]1C=CC=CC[C@H](C)[C@@H](O)[C@@H](C)C(=O)[C@H](C)[C@@H](O)[C@H](C)C(=O)[C@H](C)[C@@H](O)[C@H](C)C=CC(=O)O[C@H]2[C@@H](C)[C@@H](CC1)O[C@@]1(CC[C@@H](C)[C@@H](C[C@H](C)O)O1)[C@@H]2C | 109 ± 11%
24 | C[C@]12CCC(=O)C=C1CC[C@@H]1[C@@H]2CC[C@@]2(C)[C@H]1CC[C@]2(C)O [Methyltestosterone] | 66.4 ± 2.3%
25 | CNCC(O)c1ccc(O)cc1 (centres undefined) | 107 ± 4.5%
26 | COc1ccc(C(CN(C)C)C2(O)CCCCC2)cc1 (centres undefined) | 103 ± 1.8%
27 | FC(F)(F)c1cccc(N2CCNCC2)c1 | 109 ± 1.2%
28 | Oc1cc2c(cc1O)[C@H]1c3ccccc3CN[C@@H]1CC2 | 109 ± 1.4%
29 | CN1CC[C@]2(c3cccc(O)c3)Cc3nc4ccccc4cc3C[C@H]2C1 | 103 ± 1.4%
30 | C[C@H]1CCC[C@H](O)CCCCCc2cc(O)cc(O)c2C(=O)O1 | 107 ± 2.7%
31 | CCCCCCCCCOc1ccc2[nH]cc(CCN)c2c1 [5-Nonyloxytryptamine] | 37.1 ± 1.2%
32 | C[C@]12CC[C@H](O)CC1=CC[C@@H]1[C@@H]2CC[C@@]2(C)[C@H]1CC[C@]2(C)O | 127 ± 3.6%
33 | O=c1c2ccccc2[se]n1-c1ccccc1 | 107 ± 1.6%
34 | C[C@]12CC[C@H]3[C@@H](CCC4=CC(=O)CC[C@@]43C)[C@@H]1CC[C@@H]2O [Testosterone] | 107 ± 1.6%
